Molecules are shown by their SMILES.

Among the test systems are CSNK1G1; CSNK1G2; CSNK1G3; CSNK2A1; CSNK2A2; DAPK1; DAPK2; DAPK3; DDR1; DDR2; DMPK; DYRK1A.
Conditions in all cases: concentration: 1 μM,replicates: in singlicate; n = 1
For another assay, the system named is T1, CTK.
T1 construct: gene MATK

The test system of a further assay is T2, DCAMKL1.
T2 construct: gene DCLK1

The next assay concerns T3, DCAMKL2.
T3 construct: gene DCLK2

The subject of a further assay is T4, DCAMKL3.
T4 construct: gene DCLK3

A further assay concerns T5, DLK.
T5 construct: gene MAP3K12

A further assay deals with T6, DMPK2.
T6 construct: gene CDC42BPG

The test system of the next assay is T7, DRAK1.
T7 construct: gene STK17A

In the next assay the test system is T8, DRAK2.
T8 construct: gene STK17B
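Note: KINOMEscan kinase panel screen.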

In the case of `CC(C)c1nc(-c2cccc(NS(=O)(=O)c3ccccc3)c2)c(-c2ccnc(Nc3ccc4c(c3)CN(C)CC4)n2)s1` [GSK1649598], the “%Inh” value is recorded as 19% in the assay on CSNK1G1; 0% with CSNK1G2; 28% in the assay with CSNK1G3; 0% in the assay on CSNK2A1; 9% with CSNK2A2; 5% in the assay with CTK. Moreover, the “%Inh” value with DAPK1 came to 30%; with DAPK2, 55%; with DAPK3 it was 21%; with DCAMKL1 it was 0%; in the assay with DCAMKL2 it was 17%; in the assay with DCAMKL3, 17%. Also, the “%Inh” value is 100% with DDR1; 42% in the assay with DDR2; 69% in the assay on DLK; 61% in the assay on DMPK2; 0% with DMPK; 0% with DRAK1. Further, the “%Inh” value in the assay with DRAK2 is 0%; in the assay with DYRK1A, 4%.

On to `CCn1c(-c2nonc2N)nc2cncc(CNC3CCNCC3)c21.Cl` [SB-747651], for which the “%Inh” value in the assay with CSNK1G1 was 24%; in the assay with CSNK1G2, 0%; in the assay on CSNK1G3, 0%; with CSNK2A1 it was 0%; with CSNK2A2 it was 0%; in the assay with CTK it was 0%. Also, the “%Inh” value is on record as 41% with DAPK1; 0% in the assay on DAPK2; 27% with DAPK3; 7% in the assay on DCAMKL1; 0% in the assay on DCAMKL2; 7% in the assay with DCAMKL3. The “%Inh” value in the assay with DDR1 amounted to 19%; in the assay with DDR2, 25%; in the assay with DLK, 23%; with DMPK2 it was 0%; with DMPK it was 27%; with DRAK1 it was 6%. In addition, the figures for the “%Inh” value in the assay with DRAK2 and in the assay on DYRK1A were 0% and 56%, respectively.

In the case of `Cc1ccc(CC(=O)N2CCc3cc(-c4cn(C)c5ncnc(N)c45)ccc32)cc1` [GSK2634758], the “%Inh” value was 30% in the assay on CSNK1G1; 26% with CSNK1G2; 26% in the assay with CSNK1G3; 0% in the assay on CSNK2A1; 0% in the assay on CSNK2A2; 0% in the assay with CTK. The “%Inh” value in the assay on DAPK1 worked out at 0%; in the assay with DAPK2, 5%; in the assay with DAPK3, 0%; in the assay with DCAMKL1, 0%; in the assay on DCAMKL2, 0%; in the assay with DCAMKL3 it was 0%. In addition, the “%Inh” value in the assay on DDR1 was 61%; in the assay on DDR2 it was 44%; with DLK, 21%; in the assay on DMPK2 it was 68%; with DMPK it was 15%; in the assay with DRAK1 it was 0%. Moreover, the “%Inh” value with DRAK2 and with DYRK1A was 0% throughout.

As to `Cc1ccc2c(-c3ccnc(Nc4ccc(C(F)(F)F)cc4)n3)cnn2n1` [GW819776], the “%Inh” value turned out to be 0% in the assay with CSNK1G1; 14% in the assay with CSNK1G2; 0% with CSNK1G3; 18% in the assay with CSNK2A1; 35% in the assay on CSNK2A2; 24% in the assay on CTK. For the same molecule, the “%Inh” value is 19% in the assay on DAPK1; 0% in the assay on DAPK2; 25% in the assay on DAPK3; 34% in the assay with DCAMKL1; 0% with DCAMKL2; 0% in the assay on DCAMKL3. Besides, the “%Inh” value in the assay on DDR1 stood at 0%; with DDR2 it was 4%; in the assay with DLK, 0%; in the assay with DMPK2, 9%; with DMPK it was 0%; in the assay on DRAK1, 37%. Further, the results for the “%Inh” value in the assay with DRAK2 and with DYRK1A were 13% and 37%, respectively.

As to `OCCn1cc(-c2cnc3nnn(Cc4ccc5ncccc5c4)c3n2)cn1`, the “%Inh” value in the assay on CSNK1G1 is on record as 1%; in the assay with CSNK1G2, 0%; in the assay with CSNK1G3 it was 9%; in the assay with CSNK2A1, 0%; with CSNK2A2, 0%; in the assay on CTK it was 0%. For the same molecule, the “%Inh” value turned out to be 0% with DAPK1; 0% with DAPK2; 0% in the assay on DAPK3; 66% in the assay with DCAMKL1; 0% in the assay on DCAMKL2; 0% in the assay with DCAMKL3. In addition, the “%Inh” value in the assay with DDR1 was 0%; with DDR2, 4%; with DLK, 0%; in the assay with DMPK2, 0%; in the assay on DMPK, 0%; with DRAK1, 10%. Besides, the “%Inh” value was determined as 12% with DRAK2 and 0% in the assay with DYRK1A.

Turning to `CCOC(=O)N1CCC(n2cnc(-c3ccc(F)cc3)c2-c2ccnc(N)n2)CC1` [SB-219952], the “%Inh” value in the assay on CSNK1G1 was determined as 4%; with CSNK1G2 it was 12%; with CSNK1G3 it was 0%; in the assay with CSNK2A1, 19%; with CSNK2A2, 9%; with CTK, 0%. Moreover, the “%Inh” value with DAPK1 worked out at 25%; with DAPK2, 0%; with DAPK3, 0%; in the assay with DCAMKL1, 22%; in the assay on DCAMKL2 it was 15%; in the assay with DCAMKL3 it was 18%. Besides, the “%Inh” value is reported as 83% in the assay with DDR1; 60% with DDR2; 0% in the assay with DLK; 39% with DMPK2; 22% with DMPK; 0% in the assay on DRAK1. The “%Inh” value in the assay on DRAK2 is reported as 0%; in the assay on DYRK1A, 2%.

As for `Cn1cc(-c2cccc3c(N)c(C(N)=O)nnc23)cn1`, the “%Inh” value is listed as 13% in the assay on CSNK1G1; 7% in the assay on CSNK1G2; 10% in the assay with CSNK1G3; 26% in the assay on CSNK2A1; 33% with CSNK2A2; 32% in the assay with CTK. In addition, the “%Inh” value is recorded as 3% in the assay with DAPK1; 16% with DAPK2; 5% in the assay on DAPK3; 7% with DCAMKL1; 13% in the assay on DCAMKL2; 23% in the assay on DCAMKL3. For the same molecule, the “%Inh” value in the assay on DDR1 was found to be 0%; in the assay on DDR2 it was 0%; with DLK it was 27%; in the assay with DMPK2, 7%; in the assay on DMPK, 0%; in the assay with DRAK1 it was 79%. The “%Inh” value in the assay on DRAK2 is 12%; in the assay with DYRK1A it was 56%.

The record behind these values is publication PMC5540273 (PLoS ONE, 2017).
